Reference: PubChem BioAssay (Tox21)
Inconclusive results are not listed. The source made the active and inactive calls. Unless noted, the call rests on the fitted dose curve; in most records, active means well fitted curve in the direction sought with a large enough effect in the repeat runs; inconclusive means weak or mixed curves; inactive means flat fitted curve, though single readings scatter.

Assays:
[1] = qHTS assay to test for compound auto fluorescence at 535 nm (green) in HEK293 cells (AID 720680)
[2] = qHTS assay to test for compound auto fluorescence at 460 nm (blue) in HEK293 cell free culture (AID 720681)
Method in brief: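 Compounds were added to cell-free DMEM with 10% FBS and fluorescence read directly. The blue channel used 405 nm excitation and 460 nm emission, with triamterene as the reference fluorophore.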

[3] = qHTS assay to test for compound auto fluorescence at 535 nm (green) in HEK293 cell free culture (AID 720682)
Method in brief: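 Read-out: 485/535 nm fluorescence intensity, calibrated against fluorescein. Medium only (DMEM + 10% FBS, no cells); test compound or DMSO vehicle added by pintool before plate reading.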

[4] = qHTS assay to test for compound auto fluorescence at 590 nm (red) in HEK293 cell free culture (AID 720683)
Method in brief: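 Cell-free wells of DMEM with 10% FBS received compound, and intrinsic fluorescence was read at excitation/emission 540/590 nm. Values expressed as equivalence to Rose Bengal sodium.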

[5] = qHTS assay to test for compound auto fluorescence at 590 nm (red) in HepG2 cell free culture (AID 720684)
Method in brief: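 Compounds are added to culture medium (MEM, 10% FBS) lacking cells, then fluorescence is read at excitation 540 nm, emission 590 nm, with Rose Bengal sodium as the equivalency standard.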

[6] = qHTS assay to test for compound auto fluorescence at 460 nm (blue) in HepG2 cell free culture (AID 720685)
Method in brief: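 Compound (23 nL) or DMSO pinned into cell-free MEM with 10% FBS; blue fluorescence read at 405/460 nm excitation/emission, expressed as auto-fluorescence equivalency to triamterene.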

[7] = qHTS assay to test for compound auto fluorescence at 535 nm (green) in HepG2 cell free culture (AID 720686)
[8] = qHTS assay to test for compound auto fluorescence at 460 nm (blue) in HepG2 cells (AID 720687)
Method in brief: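 HepG2 cells in MEM with 10% FBS, attached overnight at 37 C, were exposed to compound or DMSO for 1 hr at 37 C, 5% CO2. Blue fluorescence was read at 405/460 nm, with triamterene as reference fluorophore.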

[9] = biological target: Glucocorticoid receptor (Homo sapiens) (UniProt P04150); assay: qHTS assay to identify small molecule agonists of the glucocorticoid receptor (GR) signaling pathway (AID 720691; active means well fitted activation curve with a large enough effect in the signal ratio in the repeat runs, not every such curve was filed as active; the % refers to the signal ratio)
Method in brief: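 GR-bla HeLa cells (beta-lactamase reporter under glucocorticoid response element) were plated 4 h at 37 C/5% CO2, given compounds in DMSO, and incubated 18 h at 37 C. LiveBLAzer B/G FRET substrate was added for 2 h at room temperature, then fluorescence intensity read.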

[10] = biological target: Glucocorticoid receptor (Homo sapiens) (UniProt P04150); assay: qHTS assay to identify small molecule antagonists of the glucocorticoid receptor (GR) signaling pathway (AID 720692; active means well fitted inhibition curve with a large enough effect in the signal ratio in the repeat runs, not every such curve was filed as active; the % refers to the signal ratio)
Method in brief: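 GR-bla HeLa cells (beta-lactamase reporter under glucocorticoid response element) were pre-plated 4 h at 37 C, treated with compounds plus 5 nM dexamethasone (final) for 18 h, then read by LiveBLAzer B/G FRET fluorescence after 2 h.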
On the % scale 0 is the no-effect control and ±100 the full control effect.

Chain of Glucocorticoid receptor (Homo sapiens) (P04150 whole entry, looked up): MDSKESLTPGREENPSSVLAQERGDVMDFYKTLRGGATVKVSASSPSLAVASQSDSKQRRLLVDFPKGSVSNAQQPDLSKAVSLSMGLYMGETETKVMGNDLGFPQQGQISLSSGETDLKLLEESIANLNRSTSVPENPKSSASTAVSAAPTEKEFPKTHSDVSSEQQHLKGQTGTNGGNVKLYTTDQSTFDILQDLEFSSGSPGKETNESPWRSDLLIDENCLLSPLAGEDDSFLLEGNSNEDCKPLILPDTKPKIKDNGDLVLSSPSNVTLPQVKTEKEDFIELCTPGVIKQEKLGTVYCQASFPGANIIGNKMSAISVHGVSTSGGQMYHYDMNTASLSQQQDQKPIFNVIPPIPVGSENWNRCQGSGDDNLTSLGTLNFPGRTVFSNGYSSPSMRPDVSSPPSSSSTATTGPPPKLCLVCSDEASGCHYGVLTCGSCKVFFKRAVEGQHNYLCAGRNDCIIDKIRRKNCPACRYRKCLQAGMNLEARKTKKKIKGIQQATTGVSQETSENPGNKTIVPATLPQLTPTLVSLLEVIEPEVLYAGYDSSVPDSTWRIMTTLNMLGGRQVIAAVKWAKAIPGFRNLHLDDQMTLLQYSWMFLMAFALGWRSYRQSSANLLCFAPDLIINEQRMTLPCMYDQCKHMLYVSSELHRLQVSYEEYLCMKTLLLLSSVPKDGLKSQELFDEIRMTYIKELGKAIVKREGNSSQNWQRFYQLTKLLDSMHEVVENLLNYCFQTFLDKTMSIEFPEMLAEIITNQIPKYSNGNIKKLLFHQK

CC(C)CCCC(C)CC=O (stereo not given)
inactive: outcome [1] | outcome [2] | outcome [3] | outcome [4] | outcome [5] | outcome [6] | outcome [7] | outcome [8]

CN(C)CCCNCCC#N
inactive: outcome [1] | outcome [2] | outcome [3] | outcome [4] | outcome [5] | outcome [6] | outcome [7] | outcome [8]

COCC(=O)Nc1c(I)c(C(=O)NCC(O)CO)c(I)c(C(=O)N(C)CC(O)CO)c1I (stereo not given)
inactive: fluorescence, % of fluorescein [1] -0.025% [at 18.6 µM] | fluorescence, % of fluorescent control [2] -0.0015% [at 18.6 µM] | activity change [3] 0.0796% [at 18.6 µM] | fluorescence, % of fluorescent control [4] 0.0121% [at 18.6 µM] | fluorescence, % of Rose Bengal [5] 0.0461% [at 18.6 µM] | fluorescence, % of fluorescent control [6] -0.109% [at 18.6 µM] | fluorescence, % of fluorescein control [7] -0.084% [at 18.6 µM]

CCN(CCO)c1cccc(C)c1
inactive: outcome [1] | outcome [2] | outcome [3] | outcome [4] | outcome [5] | outcome [6] | outcome [7] | outcome [8]

Nc1cc(C(=O)O)ccc1Cl
inactive: outcome [1] | outcome [2] | outcome [3] | outcome [4] | outcome [5] | outcome [6] | outcome [7]

CC(C)COC(=O)/C=C/c1ccccc1
inactive: outcome [1] | outcome [2] | outcome [3] | outcome [4] | outcome [5] | outcome [6] | outcome [7] | outcome [8]

CCC(=O)OCCC(C)CCC=C(C)C (stereo not given)
inactive: outcome [1] | outcome [2] | outcome [3] | outcome [4] | outcome [5] | outcome [6] | outcome [7] | outcome [8]

O=S(=O)(O)SSS(=O)(=O)O
inactive: outcome [1] | outcome [2] | outcome [3] | outcome [4] | outcome [5] | outcome [6]

CCOC(=O)CC(CC(=O)OCC)(OC(C)=O)C(=O)OCC
inactive: outcome [1] | outcome [2] | outcome [3] | outcome [4] | outcome [5] | outcome [6] | outcome [7] | outcome [8]

Cc1nc2ccccc2c(=O)o1
inactive: outcome [1] | outcome [2] | outcome [3] | outcome [4] | outcome [5] | outcome [6] | outcome [7] | outcome [8]

CC(CC(=O)O)CC(C)(C)C (stereo not given)
inactive: outcome [1] | outcome [2] | outcome [3] | outcome [4] | outcome [5] | outcome [6] | outcome [7] | outcome [8]

CCNC(=O)NCCCOc1cccc(CN2CCCCC2)c1
inactive: outcome [1] | outcome [2] | outcome [3] | outcome [4] | outcome [5] | outcome [6] | outcome [7] | outcome [8] | Potency [9]

Cn1c(=O)c2c(ncn2CC2OCCO2)n(C)c1=O
inactive: outcome [1] | outcome [2] | outcome [3] | outcome [4] | outcome [5] | outcome [6] | outcome [7] | outcome [8]

O=C(Nc1cccc(C2=NCCN2)c1)Nc1cccc(C2=NCCN2)c1
inactive: outcome [1] | outcome [2] | outcome [3] | outcome [4] | outcome [5] | outcome [6] | outcome [7] | outcome [8] | Potency [9]

C=CCOc1c(Br)cc(C(C)(C)c2cc(Br)c(OCC=C)c(Br)c2)cc1Br
inactive: outcome [1] | outcome [2] | outcome [3] | outcome [4] | outcome [5] | outcome [6] | outcome [7] | outcome [8] | Potency [9]

Cc1cc(O)c2c(c1)C(=O)c1cccc(O)c1C2=O
inactive: outcome [1] | outcome [2] | outcome [3] | outcome [4] | outcome [5] | outcome [6] | outcome [7] | outcome [8] | Potency [9]

CCCCCCCCCCCCCCCC(=O)NCCO
inactive: outcome [1] | outcome [2] | outcome [3] | outcome [4] | outcome [5] | outcome [6] | outcome [7] | outcome [8]

COc1cc2c(Nc3ccc(Br)cc3F)ncnc2cc1OCC1CCN(C)CC1
inactive: outcome [1] | outcome [2] | outcome [3] | outcome [4] | outcome [5] | outcome [6] | outcome [7] | outcome [8] | Potency [9]

C[Si]1(C)N[Si](C)(C)N[Si](C)(C)N1
inactive: outcome [1] | outcome [2] | outcome [3] | outcome [4] | outcome [5] | outcome [6] | outcome [7] | outcome [8]

CCCOCCOCCOCCO
inactive: outcome [1] | outcome [2] | outcome [3] | outcome [4] | outcome [5] | outcome [6] | outcome [7] | outcome [8]

Cc1ccccc1N1CCN(CCc2nnc3n2CCCC3)CC1
inactive: outcome [1] | outcome [2] | outcome [3] | outcome [4] | outcome [5] | outcome [6] | outcome [7] | outcome [8] | Potency [9] | outcome [10]

CC(C)CCC(=O)CCC(C)C
inactive: outcome [1] | outcome [2] | outcome [3] | outcome [4] | outcome [5] | outcome [6] | outcome [7] | outcome [8] | Potency [9]

O=C(COCCOCCOCC(=O)Nc1c(I)cc(I)c(C(=O)O)c1I)Nc1c(I)cc(I)c(C(=O)O)c1I
inactive: outcome [1] | outcome [2] | outcome [3] | outcome [4] | outcome [5] | outcome [6] | outcome [7] | outcome [8] | Potency [9] | outcome [10]
